Results filed as inconclusive are left out. The source made the active and inactive calls. Calls follow the shape of the full dose curve.
Molecular target: Bile acid receptor (Homo sapiens) (UniProt Q96RI1)
Assay: qHTS assay for small molecule antagonists of farnesoid X receptor signaling (AID 588526)
Conditions: HEK293T FXR-UAS-bla, beta-lactamase ratio, antagonist mode; series mostly up to 76.7 µM
Source text: NIH Chemical Genomics Center [NCGC] U.S. Environmental Protection Agency [EPA] National Institutes of Environmental Health Sciences [NIEHS] National Toxicology Program [NTP] NCGC Assay Overview The farnesoid-X-receptor (FXR), a nuclear hormone receptor is highly expressed in liver, intestine, kidney and adrenal cortex. Natural ligands of FXR are the bile acids (Cholic acid, Chenodeoxy cholic acid etc). It is an important regulator of diverse metabolic pathways, including the bile acid homeostasis, lipid and glucose metabolisms. FXR regulates the expression of target genes by binding either as a monomer or as a heterodimer with RXR (retinoid X receptor). As FXR regulates a large number of target genes involved in bile acid, lipoprotein and glucose metabolisms, it is a potential pharmacological target for bile acid and lipid disorders. Thus screening environmental chemicals on FXR signaling can be used for the studies focused on metabolic syndrome, hepatic and intestinal toxicity etc.
NCGC Assay Protocol Summary Using a beta-lactamase reporter-gene under control of Farnesoid X receptor (FXR) response element, a cell-based assay [GeneBLAzer FXR-UAS-bla assay developed by Invitrogen] was used to measure FXR ligands signaling. GeneBLAzer FXR-UAS-bla HEK293T cells were used with assay medium containing 10% dialyzed FBS. The assay was performed in clear bottom black Greiner 1536-well plates. Guggulsterone were used in the screen as the positive control. Library compounds were measured for their ability to inhibit the reporter gene activity. Compounds were screened in a titration series in 1536-well format. The fluorescence intensity (405 nm excitation, 460/530 nm emission) was measured using an EnVision plate reader. Data was normalized relative to Chenodeoxycholic acid (50 uM, 100%), and DMSO only wells (basal, 0%). Concentration-response titration points for each compound were fitted to the Hill equation yielding concentrations of half-maximal inhibition (IC50) and maximal response (efficacy) values. qHTS protocol for FXR beta-lactamase assay in antagonist mode [Step] [Parameter] [Value] [Description] 1. Reagent; 5 uL; 5000 cells/well 2. Incubation; 37 C for 5-7 hrs 3. Compounds; 23 nL; 0.59 nM to 92 uM 4. Controls (Guggulsterone, FXR antagonist); 23 nL, - One column of dose response, start 200 uM, 1:2 dilutions in duplicates 5. Agonist (Stimulator); 1uL; Chenodeoxycholic acid at 100 uM and 50 uM final concentrations 6. Incubation; 37 C for 16 hrs 7. Detection reagent; 1 uL of CCF4-dye 8. Incubation; RT for 2 hrs 9. Detection; Fluorescence; Envision plate reader

Sequence of Bile acid receptor (Homo sapiens) (Q96RI1 whole entry, looked up): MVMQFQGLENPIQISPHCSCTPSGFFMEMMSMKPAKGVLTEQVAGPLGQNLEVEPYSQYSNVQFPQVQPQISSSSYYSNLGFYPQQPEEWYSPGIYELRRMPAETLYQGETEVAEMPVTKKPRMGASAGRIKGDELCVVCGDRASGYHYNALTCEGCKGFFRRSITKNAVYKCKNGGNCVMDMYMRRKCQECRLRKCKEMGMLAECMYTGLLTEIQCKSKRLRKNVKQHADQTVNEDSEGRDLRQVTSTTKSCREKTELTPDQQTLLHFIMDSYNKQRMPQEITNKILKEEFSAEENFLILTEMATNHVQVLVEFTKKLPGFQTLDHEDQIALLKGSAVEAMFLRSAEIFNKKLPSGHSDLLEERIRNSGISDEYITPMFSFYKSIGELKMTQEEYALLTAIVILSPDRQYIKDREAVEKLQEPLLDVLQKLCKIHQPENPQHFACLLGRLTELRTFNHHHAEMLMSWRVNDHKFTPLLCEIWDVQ

Compound | outcome
CC(C=O)Cc1ccc(C(C)(C)C)cc1 (stereo not given) | inactive
O=C(O)c1c(Cl)cccc1Cl | inactive
CCNc1ccccc1 | inactive
Cc1ccccc1Br | inactive
Nc1cccc(C(F)(F)F)c1 | inactive
Cc1ccc2cccnc2c1 | inactive
OCCO | inactive
O=C(O)c1ccccc1Cl | inactive
Cc1nc2ccc(Cl)cc2[nH]1 | inactive
CCCC(C)CO (stereo not given) | inactive
Nc1cccc2c(=O)[nH][nH]c(=O)c12 | inactive
CCCCCCCCCCCCC1CO1 (stereo not given) | inactive
Cc1ccc(Cl)cc1N | inactive
O=C(Cl)c1cccc([N+](=O)[O-])c1 | inactive
CC(=O)Nc1ccc(N)cc1 | inactive
O=P(O)(OCc1ccccc1)OCc1ccccc1 | inactive
Clc1ccc(Cl)c(Cl)c1Cl | inactive
Cc1cc(C)cc(N)c1 | inactive
C1COC1 | inactive
CCOC(C)(C)C | inactive

Compound | outcome
Nc1c(Cl)cc(Cl)cc1Cl | inactive
C=C(C)C(=O)OC | inactive
C=C(C)C1CC=C(C)C(OC(C)=O)C1 (stereo not given) | inactive
Cc1ccc(C)cc1 | inactive
Oc1cccc(Nc2ccccc2)c1 | inactive
CC(=O)c1cccc([N+](=O)[O-])c1 | inactive
CCCCN(CCO)CCCC | inactive
Cc1c(C(=O)O)cccc1[N+](=O)[O-] | inactive
CCC1CO1 (stereo not given) | inactive
CC(=O)Nc1cccc(N)c1 | inactive
CCCOCC(C)OCC(C)O (stereo not given) | inactive
O=[N+]([O-])c1ccc(CCO)cc1 | inactive
CC#N | inactive
CCOc1cc(OCC)c(C(C)=O)cc1OCC | inactive
c1ccc2[nH]cnc2c1 | inactive
C=C(C)C(=O)OCCCCCC | inactive
CCc1ccccc1O | inactive
CCC(C)(C)C | inactive
Nc1cc(Cl)c([N+](=O)[O-])cc1O | inactive
CCC(C)O (stereo not given) | inactive
